Bioassay records from PubChem BioAssay.
Pf growth 48h – inhibits P. falciparum growth in the first generation, 48 h. P. falciparum luciferase growth in erythrocytes, 48 h. Potency, µM (top dose mostly 28.7 µM), without a hit: top-dose activity change, negative = inhibition, most hits filed as inhibitors. 310,000 tested, 5.9% active. AID 504832; also: potency is read from the fitted curve at half-maximal effect; % is scaled to controls: 0 for no effect and ±100 for the full control effect
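Compounds are pin-transferred into medium, infected erythrocytes (2% hematocrit, 0.1% parasitemia final) are added, and plates sit one parasite generation at 37 C in 5% CO2. Detection reagent is then added and luminescence measured.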
Pf growth 96h – P. falciparum growth inhibition at 96 hours. P. falciparum luciferase reporter growth, 96 h. Potency, µM (doses to about 28.7 µM), without a hit: at the top dose activity change, negative = inhibition, hits mostly inhibitors. 320,000 tested, 6.9% active; also: potency is read from the fitted curve at half-maximal effect; % is scaled to controls: 0 for no effect and ±100 for the full control effect
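Plates of compound plus infected erythrocytes (2% hematocrit, 0.05% parasitemia final) incubate 96 hours, 37 C, 5% CO2. Detection reagent added; reduced luminescence from the parasites' luciferase reporter flags inhibition.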
LASV entry inh – inhibitors of Lassa virus binding or cell entry; Lassa virus pseudotype entry inhibition, cell reporter; Potency, µM (doses to about 37.9 µM), for the others: at the top dose activity change, negative = inhibition, most hits filed as inhibitors; 300,000 tested, 1.2% active; AID 540256; calls by dose curve; tested in HEK293 cells; also: potency is read from the fitted curve at half-maximal effect; % is scaled to controls: 0 for no effect and ±100 for the full control effect; nearly all actives have a fitted effect of over 50% in size
Shiga inhibitor – inhibitors of Shiga toxin in Vero cells; Vero cells, Shiga toxin protein synthesis inhibition reporter; inhibition, % at 38.7 µM; 290,000 tested, 9.2% active; AID 2315; in the data active = inhibition mostly above about 28%, no sharp cut-off; inactive = mostly below about 43%; also: 0% is about no effect
MARV entry inh – inhibitors of Marburg virus binding or cell entry | Marburg virus pseudotyped entry inhibition, cell reporter | Potency, µM (doses to about 37.8 µM), for inactives: at the highest dose activity change, negative = inhibition, most hits filed as inhibitors | 300,000 tested, 1.8% active | AID 540276; calls by dose curve; tested in HEK293 cells; also: potency is read from the fitted curve at half-maximal effect; % is scaled to controls: 0 for no effect and ±100 for the full control effect
CHX counter – counter-screen for Shiga toxin inhibitors: cycloheximide protein synthesis inhibition; max response, %; 300,000 tested, 12% active; cell reporter, cycloheximide protein synthesis inhibition counterscreen; in the data active = max response mostly above about 13%, no sharp cut-off; inactive = mostly below about 14%; also: read at 38.3 µM for the half of the compounds with a filed dose; 0% is about no effect
* = called active by the depositor; i = inactive; u = inconclusive; x = not tested or not shown; + = active, no number; [ ] = another dose, or the depositor's remark. Sampled rows, rich in hits. Any-hit rate of the full collection: about 19%. Unless noted, calls follow the shape of the dose curve; as a rule, active = well fitted inhibition curve with a large enough effect; inconclusive = small, poorly fitted or top-dose-only effect, or another doubt; inactive = no such curve, though single readings can be large or run the other way.

SMILES	Pf growth 48h	Pf growth 96h	LASV entry inh	Shiga inhibitor	MARV entry inh	CHX counter
Cc1c(-c2ccccc2)nc2ccccc2c1C(=O)O	-2.1%	-5.3%	16.2%	-5.7	28.8%	-2.3
COc1ccc(S(=O)(=O)N2CCC(C(=O)NCC3CCCO3)CC2)cc1OC (stereo unspecified)	21.5%	0.1%	-1.8%	-4.3	-7.6%[46.1 µM]	-2.4
Cc1cc(N2CCOCC2)ccc1/C=C1\NC(=O)N(CC(=O)Nc2ccccc2C)C1=O	28.8%	x	0.1%	-9.3	u	-1.4
c1cc(-c2cnn3cc(-c4ccc(OCCN5CCCCC5)cc4)cnc23)ccn1	x	x	x	27.3*	x	39.7*
CN(C)CCN(C(=O)c1ccc2c(c1)OCCO2)c1nc2ccc(Cl)cc2s1	46.2%	u	7.2%	35.9	-3.2%[46.1 µM]	26.5*
CC(=NNC(=O)c1cc(C)nc2ccccc12)c1ccc(N2CCOCC2)cc1	x	x	-29.0%	x	-10.9%	x
Cc1ccc(C(=O)Nc2cc(Cl)ccc2N2CCCCC2)s1	x	u	u	8.5	u	-4.5
CCN(CC)c1ccc(C(=O)OCc2cc(=O)oc3cc(O)ccc23)cc1	u	4.65µM*	14.6µM*	-2.3	u	-4.4
COc1ccc(Cn2c(=S)[nH]c3cc(OC)c(OC)cc3c2=O)cc1	37.8%[5.75 µM]	u	6.4%	49.8	u	31.2*
Brc1cc2c(cc1/C=N/Nc1nc3ccccc3s1)OCO2	97.9%	203.1%	-6.6%	28.2*	9.2%	20.8*
O=C(Nc1cccc(Cl)c1)c1cccc(Oc2ccc([N+](=O)[O-])cc2Cl)c1	u	u	-6.0%	-9.2	-29.4%	-3.1
COC(=O)N/N=C/c1ccc(Oc2ccccc2)cc1	84.0%	62.9%	-16.1%	91.9*	-27.6%[46.1 µM]	46.4*
C=CCOC(=O)C(C#N)c1nc2ccccc2nc1N1CCN(c2ccccc2OC)CC1 (stereo unspecified)	5.86µM*	8.28µM*	-3.0%	2.9	-21.9%	-2.2
O=C(/C=C/Nc1nccs1)C(F)(F)Cl	36.4%	4.6%	2.4%[46.1 µM]	101.9*	u	35.0*
CCOc1ccc(Cc2nc(C)c(CC(=O)N3CCCCC3)c(=O)[nH]2)cc1	31.0%	0.0%	12.8%	-4.7	15.8%	-2.8
CCOc1ccc(S(=O)(=O)/N=C(\N)c2ccccc2)cc1	-3.9%	23.3%	12.6µM*	17.2	0.2%[46.1 µM]	-1.8
COc1cc(OC)cc(-c2cc3nc(C)c(CCC(=O)NCc4ccccc4)c(C)n3n2)c1	u	u	8.91µM*	-40.6	11.2µM*	-5.5
COC(=O)c1cnc(SCC(=O)c2ccccc2)n1C	153.8%	345.9%	x	100.4*	x	43.3*
CCCCOc1ccc(/C=N/NC(=O)C2CCCNC2=O)cc1 (stereo unspecified)	54.6%	45.3%	-12.2%	26.6	0.0%	9.6
COc1ccc(C(=O)Nc2cccc(C(C)=O)c2)c(OC)c1OC	x	29.0%	12.7%	69.5*	6.6%	21.7*
CC1(C)CC(=O)c2ccc(OCc3ccc([N+](=O)[O-])cc3)cc2O1	227.7%	252.0%	-26.4%	84.5*	u	40.4*
COc1ccc(C(=O)Nc2cccc(/C=C(\CCC(=O)O)c3nc4ccccc4s3)c2)cc1	33.5%	51.0%	x	59.3*	x	17.0*
CN1C(=O)CSc2ccc(NC(=O)NCc3ccccc3)cc21	u	11.5%	x	-6.2	x	-3.2
CCc1ccc2oc(C(=O)Nc3nonc3CC)c(C)c2c1	2.7%	13.6%	10.6%[46.1 µM]	52.6*	36.4%[46.1 µM]	58.9*
COC(=O)c1ccc(CNC(=O)c2ccc3c(c2)S(=O)(=O)N=C2CCCCCN23)cc1	-24.8%	u	x	x	x	x
SMILES	Pf growth 48h	Pf growth 96h	LASV entry inh	Shiga inhibitor	MARV entry inh	CHX counter
Cc1ccccc1NC(=O)c1cccc2c1C(=O)N(C1CCCCC1)C2	u	-13.6%	7.9%[46.1 µM]	-4.6	14.3%[46.1 µM]	-5.9
O=C(c1cc(C2CC2)on1)N1CCN(c2ccccc2)CC1	x	u	x	46.7*	x	24.0*
COc1ccc(C(=O)N/N=C/c2cccc3cccnc23)cc1	u	292.9%	u	-4.4	u	-2.5
Cc1nnc(NC(=O)C2CCN(S(=O)(=O)c3ccc(F)c(Cl)c3)CC2)o1	6.57µM*	14.7µM*	21.7%	x	17.3%	x
Cn1c(SCC(=O)N2CCc3ccccc3C2)nnc1-c1ccncc1	u	u	u	12.7	u	-1.7
Cn1c(SCc2ccc(C#N)cc2Cl)nc2ccccc21	184.4%	226.8%	u	125.3	-25.4%	39.9*
COc1ccc(NC(C)C(=O)N/N=C/c2ccccc2OCc2ccc(Br)cc2)cc1 (stereo unspecified)	9.28µM*	67.2%	u	144.5*	2.3%	34.7*
c1cncc(CN=C2Nc3ccccc3CS2)c1	35.6%	u	18.0%	51.0	23.9%[46.1 µM]	15.9
O=C1N(c2ccccc2C(F)(F)F)O[C@@]1(c1ccccc1)C1CCCC1	0.738µM*	0.828µM*	x	x	x	x
CCOC(=O)CSc1ccc(S(=O)(=O)N(CC)CC)cc1[N+](=O)[O-]	-26.0%	u	4.5%[46.1 µM]	-8.8	-29.5%[46.1 µM]	-4.4
CCOC(=O)N1CCC(Nc2c(N3CCN(c4cc(Cl)ccc4C)CC3)c(=O)c2=O)CC1	x	4.65µM*	x	-11.4	x	-4.9
Cc1cc(/C=C2/NC(=S)NC2=O)c(C)n1-c1cccnc1	22.8%	7.0%	-18.5%	50.8*	-27.9%	37.2*
Cc1ccc(N(C(=O)c2ccc(S(=O)(=O)N3CCOCC3)cc2)C2C=CS(=O)(=O)C2)cc1 (stereo unspecified)	-11.0%	8.28µM*	-11.6%	-11.7	-9.4%	-0.9
N/C(=N\OC(=O)CCCc1ccccc1)c1ccccn1	16.5%	-26.6%	u	53.5*	1.7%	35.4*
COc1ccc(C)cc1NC(=O)Cn1c(=O)oc2cc(S(=O)(=O)NCc3ccccc3)ccc21	x	x	18.4%[46.1 µM]	x	x	x
O=[N+]([O-])c1ccccc1OCc1nc(-c2cccs2)no1	235.5%	2.8%	u	178.9*	-19.3%[46.1 µM]	61.1*
Oc1ccc(Nc2ncnc3c2oc2ccccc23)cc1	30.8%	26.8%	x	32.9*	x	40.5*
O=C(NCc1ccc2c(c1)CCN2C(=O)c1ccc(F)cc1)c1ccc(Br)o1	x	x	-17.6%[46.1 µM]	x	x	x
COc1cccc(C(=O)Nc2ccc(NC(=O)C3C4C=CC(C4)C3C(=O)O)cc2)c1 (stereo unspecified)	-8.3%	55.6%	-28.8%	141.7*	u	40.8*
O=S(=O)(NCc1cn2ccsc2n1)c1cccs1	39.5%	88.1%	7.2%	20.6	u	23.4*
O=P(O)(O)c1cc(-c2ccccc2)oc1-c1ccccc1	u	u	26.6%[46.1 µM]	-4.9	-4.6%[46.1 µM]	-2.7
COc1ccc(OCCCC(=O)Nc2nccs2)cc1	u	u	16.4%	20.3	17.4%	12.7*
O=C(N/N=C/C(Cl)=C/c1ccccc1)c1ccco1	5.22µM*	u	1.6%	71.2*	u	50.9*
Cc1nc(NCCc2ccc(F)cc2)c2nnn(Cc3ccccc3)c2n1	-9.3%	u	0.4%[46.1 µM]	9.9	1.8%[46.1 µM]	0.5
COc1ccc(-c2c(-c3ccc4c(c3)OCO4)noc2C)cn1	22.3%	43.3%	x	66.7*	x	24.8*
